# Laboratory results reported in ChEMBL document CHEMBL3988442, “University of Dundee, Small-Polar-MMV Screening Library” (2021).
# Experiments:
# [1] = biological target: T1, Aspartate--tRNA(Asp/Asn) ligase (Mycobacterium tuberculosis (strain ATCC 25618 / H37Rv)) (UniProt P9WFW3); experiment: Assay for Asp RNA synthetase-1 from Mycobacterium tuberculosis; type: functional; design: scale not given: direction of the effect not stated beside the values; details: 30 µM; further: in the data most compounds retested in dose-response had high values
# T1 sequence (whole entry): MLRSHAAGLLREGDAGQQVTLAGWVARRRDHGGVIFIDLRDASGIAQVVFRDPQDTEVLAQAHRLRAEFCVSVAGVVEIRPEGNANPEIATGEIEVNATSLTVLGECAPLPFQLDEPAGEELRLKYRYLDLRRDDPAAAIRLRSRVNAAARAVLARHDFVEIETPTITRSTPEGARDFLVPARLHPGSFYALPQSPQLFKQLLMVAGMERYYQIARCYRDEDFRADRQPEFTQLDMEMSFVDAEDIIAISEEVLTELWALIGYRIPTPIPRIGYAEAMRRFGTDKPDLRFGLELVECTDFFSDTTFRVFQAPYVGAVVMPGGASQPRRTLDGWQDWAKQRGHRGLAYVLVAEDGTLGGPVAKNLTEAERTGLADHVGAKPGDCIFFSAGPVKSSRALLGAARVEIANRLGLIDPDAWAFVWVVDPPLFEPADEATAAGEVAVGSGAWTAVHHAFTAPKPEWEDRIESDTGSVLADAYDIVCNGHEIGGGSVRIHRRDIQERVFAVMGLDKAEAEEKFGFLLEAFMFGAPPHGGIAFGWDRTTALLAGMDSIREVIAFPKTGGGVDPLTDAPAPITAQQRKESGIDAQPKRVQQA
# [2] = biological target: Shiga toxin 2 (Escherichia coli O157:H7) (UniProt P09385+P09386); experiment: E. coli 0.157:H7 Shiga Toxin SOP - stx2 screening assay; type: functional; design: scale not given: direction of the effect not stated beside the values; details: 30 µM
SMILES,Percent Effect [1],Percent Effect [2]
Cc1nc(C2CCCN(C(=O)c3ccc(Cn4cccn4)o3)C2)no1 (centres undefined),-5.64%,12.3%
Cn1nccc1-c1ccc2nc(C3CCN(CCO)CC3)nn2c1,-1.83%,-15.6%
Cc1cnc(CN2CCOC(Cn3nc(C)nc3C)C2)cn1 (centres undefined),-1.8%,-9.64%
CC(c1nc(C2CC2)no1)N1CCN(CCOCC(F)(F)F)CC1 (centres undefined),-1.02%,-10.3%
CCOC(=O)c1sc2ccsc2c1CN,-0.321%,42.1%
O=C(NCCCN1CCCC1=O)Nc1ccc(Br)cc1Cl,-2.15%,-11%
CN(C)CCN(Cc1cccc(C(F)(F)F)c1)C(=O)c1cc[nH]n1,0.947%,-18.8%
Cn1cc(CN2CC[C@H]3OCC[C@@H](C(=O)N4CCCCO4)[C@@H]3C2)cn1,2.85%,-10.1%
O=C([C@H]1CCCO1)N1CCCC2(CCN(Cc3ccncc3)C2=O)C1 (some centres undefined),3.8%,-9.24%
O=C(c1cc2cc(F)ccc2[nH]1)N1CCC(Nc2cccnn2)CC1,-0.116%,-83.2%
Cc1nc(CN2CCCN(CC(=O)Nc3cccnc3)CC2)no1,1.58%,16.4%
Cc1cc(NC(=O)NCC(O)c2ccc(Cl)cc2Cl)n(C)n1 (centres undefined),-2.66%,24.8%
CCc1nnc2n1CCN(Cc1csc(-c3ccsc3)n1)C2,1.89%,-7.29%
CC(C)(C)c1ccc(C2(C(=O)NCCS(N)(=O)=O)CC2)cc1,13.3%,-15.1%
Cc1cccc(CN2C(=O)CO[C@@H]3CN(Cc4nccn4C)C[C@H]32)c1,-0.971%,-7.92%
Cc1cc(C)n(CC2CCCN2CC(=O)N(C)C)n1 (centres undefined),-2.12%,10.1%
CS(=O)(=O)N1Cc2ccccc2C2(CCN(C(=O)c3ccno3)CC2)C1,1.46%,-6.76%
Cc1ccc(C2CSCCN2C(=O)c2ccsc2)o1 (centres undefined),3.37%,16.4%
CN1CCCCC1c1ncc2c(n1)CCN(Cc1ccccc1Cl)C2 (centres undefined),3.02%,-22.5%
Cn1ccnc1-c1cccc(NC(=O)NCCCO)c1,-2.56%,-54.8%
Cc1cnn(C2CCCN(C(=O)c3cc(C)sc3C)C2)c1 (centres undefined),-4.82%,-24.8%
O=C(c1ccsc1)N1C[C@@H]2C[C@@H](c3nnc(C4CC4)o3)O[C@@H]2C1,6.08%,-18.3%
CNc1cc(CNC(=O)c2ccccc2)nc(-c2ccncc2)n1,-4.09%,11.3%
COCCN1CCOCC2(CCCN(Cc3ccc(C)o3)C2)C1 (centres undefined),-0.582%,-6.63%
O=c1cc(Cn2ccnc2)nc2n1CCCN(Cc1ccsc1)C2,-0.029%,-13.8%
CCc1noc(C(C)N2CCN(Cc3nnc(C4CC4)o3)CC2)n1 (centres undefined),-4.98%,10.9%
CCc1cnc(CN2CCCC2c2noc(C3CC3)n2)o1 (centres undefined),2.19%,19.7%
